Measurements reported in PubChem BioAssay.
Results filed as inconclusive are left out. Calls of active or inactive are those of the source.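 Rule for the calls, unless noted: active = aptamer binding inhibition above 30%, about 3 SD of noise from non-fluorescent compounds; inactive = inhibition at or below 30%.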

How the values were obtained:
[1] = rapamycin-like changes in RPL19A-GFP expression – cell-based, S. cerevisiae, multiplex flow cytometry, primary screen (AID 1862; in the data active = percent of DMSO control GFP below about 86%;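 note: lower values mimic rapamycin by blocking the RPL19A rise seen in DMSO cells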); conditions: S. cerevisiae RPL19A-GFP strain, flow cytometry fluorescence, 3 h; at 10 µM; stronger effect = lower value
[2] = TOR pathway GLN3 branch reporter MEP2-GFP changes – S. cerevisiae, multiplex flow cytometry, primary screen (AID 1867;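 active = GFP response, as percent of the DMSO control, above the screen-wide mean plus 3 SD, about 139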;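 note: median GFP channel fluorescence of barcode-gated MEP2-GFP cells measured by flow cytometry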); conditions: S. cerevisiae MEP2-GFP strain, 3 h, at 10 µM, stronger effect = higher value, 100% means same as DMSO wells
[3] = TOR pathway RTG branch CIT2 reporter changes – S. cerevisiae, GFP fusion, multiplex flow cytometry, primary screen (AID 1870;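 active = percent response above a set limit, the screen-wide mean plus 3 SD, cut at about 130% in these data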;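 note: barcoded CIT2-GFP strain pooled with four other GFP strains with rapamycin as positive control; median GFP fluorescence per well over plate mean of DMSO wells so 100% = DMSO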); conditions: S. cerevisiae CIT2-GFP expression, 3 h, at 10 µM, stronger effect = higher value
[4] = TOR pathway LAP4-GFP level changes – S. cerevisiae, multiplex flow cytometry, primary screen (AID 1873;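 active = GFP signal, as percent of the solvent control, above the screen mean plus 3 SD, about 149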); conditions: S. cerevisiae LAP4-GFP expression, 3 h, at 10 µM, stronger effect = higher value
[5] = yeast AGP1-GFP level changes, GLN3 branch – cell-based, multiplex flow cytometry, S. cerevisiae, primary screen (AID 1887;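 active = GFP signal above the screen-wide mean plus 3 SD, that is over about 124.5% of the solvent control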;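 note: AGP1-GFP fusion strain of S. cerevisiae within a five-strain barcoded multiplex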); conditions: 3 h, at 10 µM, stronger effect = higher value
[6] = reduced mouse 2C T cell binding to pMHC/ICAM-1 vesicles – MLPCN validation set, flow cytometry, LFA-1/ICAM-1 modulator project, pilot screen (AID 2523;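 active = response below a set limit, under 55% cells CD8-positive and vesicle-bound, and CD8 cells' 90th-percentile brightness under 279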;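 for vesicle binding response: mean PE anti-B7-1 fluorescence of CD8+ cells relative to row control; 100% = QL9-loaded vesicles with DMSO vehicle in the same plate row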); conditions: 2C mouse CD8+ T cells, at 7 µM, stronger effect = lower value; double positive events: measured here: CD8+/vesicle+ event percentage
[7] = target: Integrin beta-1 (Homo sapiens) + Integrin alpha-4 (Homo sapiens) (UniProt P13612+P05556); test: alpha4beta1 integrin LIBS antibody binding reduction – U937 cells, HUTS-21 mAb, flow cytometry, validation set, VLA-4 allosteric modulator project, pilot screen (AID 2674;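 active = inhibition above 50%, about 3 SD of the validation set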;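 note: antibody binding induced by the VLA-4 ligand LDV present at three times its Kd; 0% = LDV ligand with antibody and no compound and 100% = antibody without LDV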); conditions: HUTS-21 LIBS mAb binding, at 6.7 µM, stronger effect = higher value, binding induced by LDV ligand
Chain of Integrin beta-1 (Homo sapiens) + Integrin alpha-4 (Homo sapiens) (P05556 whole entry, looked up): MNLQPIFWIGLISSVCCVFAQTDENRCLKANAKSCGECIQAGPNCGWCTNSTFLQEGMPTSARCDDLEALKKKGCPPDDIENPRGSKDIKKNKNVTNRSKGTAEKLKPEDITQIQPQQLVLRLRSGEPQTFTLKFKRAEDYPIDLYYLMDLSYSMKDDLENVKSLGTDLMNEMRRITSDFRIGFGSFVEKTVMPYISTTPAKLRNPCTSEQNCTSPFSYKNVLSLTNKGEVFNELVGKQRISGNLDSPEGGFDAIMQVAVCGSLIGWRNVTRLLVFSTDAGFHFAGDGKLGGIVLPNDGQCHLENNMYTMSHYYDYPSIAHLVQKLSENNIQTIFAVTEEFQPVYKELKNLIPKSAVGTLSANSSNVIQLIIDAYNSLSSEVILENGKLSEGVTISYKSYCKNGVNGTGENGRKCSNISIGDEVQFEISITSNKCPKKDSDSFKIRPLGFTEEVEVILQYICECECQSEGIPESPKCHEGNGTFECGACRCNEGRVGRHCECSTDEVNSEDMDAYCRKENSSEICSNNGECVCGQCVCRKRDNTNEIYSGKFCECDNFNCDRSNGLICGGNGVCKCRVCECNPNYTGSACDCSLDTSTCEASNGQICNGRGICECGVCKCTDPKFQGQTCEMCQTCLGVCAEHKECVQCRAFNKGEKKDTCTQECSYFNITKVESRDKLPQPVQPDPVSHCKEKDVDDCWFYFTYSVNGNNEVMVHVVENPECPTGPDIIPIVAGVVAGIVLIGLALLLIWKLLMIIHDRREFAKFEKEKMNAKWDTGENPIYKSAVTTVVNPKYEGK
Chain of Integrin beta-1 (Homo sapiens) + Integrin alpha-4 (Homo sapiens) (P13612 whole entry, looked up): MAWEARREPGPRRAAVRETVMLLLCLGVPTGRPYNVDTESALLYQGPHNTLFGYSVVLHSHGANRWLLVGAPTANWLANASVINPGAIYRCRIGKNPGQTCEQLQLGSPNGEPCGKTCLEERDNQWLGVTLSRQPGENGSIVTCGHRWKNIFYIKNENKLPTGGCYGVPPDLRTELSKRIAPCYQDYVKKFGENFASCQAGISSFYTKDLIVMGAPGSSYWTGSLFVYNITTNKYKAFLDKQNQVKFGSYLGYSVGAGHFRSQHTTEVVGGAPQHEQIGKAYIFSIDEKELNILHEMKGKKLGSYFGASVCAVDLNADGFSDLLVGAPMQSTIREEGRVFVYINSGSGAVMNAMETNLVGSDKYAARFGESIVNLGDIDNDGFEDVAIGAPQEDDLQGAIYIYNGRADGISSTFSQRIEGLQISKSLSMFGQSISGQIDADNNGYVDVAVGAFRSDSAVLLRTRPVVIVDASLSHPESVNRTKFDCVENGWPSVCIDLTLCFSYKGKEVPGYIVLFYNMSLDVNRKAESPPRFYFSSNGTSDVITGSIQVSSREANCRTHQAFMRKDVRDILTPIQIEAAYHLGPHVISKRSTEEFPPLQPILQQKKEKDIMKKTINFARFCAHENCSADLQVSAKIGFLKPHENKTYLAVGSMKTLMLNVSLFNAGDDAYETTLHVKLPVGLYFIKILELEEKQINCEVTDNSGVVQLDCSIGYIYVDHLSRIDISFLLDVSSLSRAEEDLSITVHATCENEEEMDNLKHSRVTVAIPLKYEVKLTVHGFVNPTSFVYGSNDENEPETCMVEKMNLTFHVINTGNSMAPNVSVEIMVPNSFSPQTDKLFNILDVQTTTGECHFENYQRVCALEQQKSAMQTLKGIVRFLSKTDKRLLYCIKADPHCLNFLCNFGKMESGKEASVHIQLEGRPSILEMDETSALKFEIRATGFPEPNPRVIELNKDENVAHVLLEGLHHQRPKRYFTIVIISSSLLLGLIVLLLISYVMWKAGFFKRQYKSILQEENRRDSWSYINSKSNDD

[8] = calorie-restriction mimetic ROS inhibitors, yeast – validation compound set, pilot screen (AID 2706;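 active = superoxide response below 65% of plate, a cut near 3 SD across the whole screen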;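 note: yeast exposed to compound for one week at 30 degrees C before staining; 100% = mean of all compound wells on the same plate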); conditions: S. cerevisiae aging, superoxide DHE fluorescence; at 10 µM; stronger effect = lower value
[9] = target: Beta-adrenergic receptor kinase 1 (Homo sapiens) (UniProt P25098); test: GRK2 binders displacing RNA aptamer, biochemical, validation, human GRK2, bead flow cytometry (AID 488806); conditions: bead-bound GRK2, FAM-aptamer displacement, at 10 µM, stronger effect = higher value
Chain of Beta-adrenergic receptor kinase 1 (Homo sapiens) (P25098 whole entry, looked up): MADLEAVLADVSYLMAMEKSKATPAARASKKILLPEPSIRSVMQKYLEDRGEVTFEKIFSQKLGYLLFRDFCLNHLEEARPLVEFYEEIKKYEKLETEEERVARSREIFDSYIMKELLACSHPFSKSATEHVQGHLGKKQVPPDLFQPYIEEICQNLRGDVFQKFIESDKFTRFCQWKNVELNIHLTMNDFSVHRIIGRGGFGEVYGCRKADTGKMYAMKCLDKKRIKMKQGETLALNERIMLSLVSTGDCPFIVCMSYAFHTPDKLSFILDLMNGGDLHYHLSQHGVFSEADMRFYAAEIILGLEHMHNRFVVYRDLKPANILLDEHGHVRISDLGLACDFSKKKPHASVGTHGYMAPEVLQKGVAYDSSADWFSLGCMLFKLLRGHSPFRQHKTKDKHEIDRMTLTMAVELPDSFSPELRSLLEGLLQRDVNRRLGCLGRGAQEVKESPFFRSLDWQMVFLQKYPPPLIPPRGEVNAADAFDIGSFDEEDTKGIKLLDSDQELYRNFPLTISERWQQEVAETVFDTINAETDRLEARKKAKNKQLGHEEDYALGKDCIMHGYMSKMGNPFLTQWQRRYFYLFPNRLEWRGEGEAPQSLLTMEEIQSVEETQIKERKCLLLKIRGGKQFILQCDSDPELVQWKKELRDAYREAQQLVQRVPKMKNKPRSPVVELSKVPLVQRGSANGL

[10] = target: Beta-2 adrenergic receptor (Homo sapiens) (UniProt P07550); test: agonist-induced loss of surface beta2AR – cell-based, FAP fluorogen, flow cytometry, validation set, pilot screen (AID 504459;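 active = percent response above 42, roughly 3 SD of non-fluorescent test compounds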;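 note: agonist-driven loss of surface beta2AR via internalization measured by FAP dye flow cytometry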); conditions: Am2.2-beta2AR cells, at 10 µM, stronger effect = higher value
Chain of Beta-2 adrenergic receptor (Homo sapiens) (P07550 whole entry, looked up): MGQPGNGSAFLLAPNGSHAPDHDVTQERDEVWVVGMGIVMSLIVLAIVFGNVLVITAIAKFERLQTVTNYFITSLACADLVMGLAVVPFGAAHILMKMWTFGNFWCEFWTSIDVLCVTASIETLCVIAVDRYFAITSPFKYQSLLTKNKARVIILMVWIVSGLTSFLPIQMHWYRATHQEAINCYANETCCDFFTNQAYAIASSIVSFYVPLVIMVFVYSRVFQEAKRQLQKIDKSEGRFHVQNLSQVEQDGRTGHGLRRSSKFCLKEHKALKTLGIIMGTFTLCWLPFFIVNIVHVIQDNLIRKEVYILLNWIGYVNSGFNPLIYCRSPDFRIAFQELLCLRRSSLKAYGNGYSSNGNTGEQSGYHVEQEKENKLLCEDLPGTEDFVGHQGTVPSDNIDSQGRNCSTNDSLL

[11] = target: AP-2 complex subunit beta (Homo sapiens) (UniProt P63010); test: beta-arrestin/AP2 interaction blockers – biochemical, validation set, GST-AP2 beads, flow cytometry, pilot screen (AID 504541;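 active = inhibition above 54%, about 3 SD of non-fluorescent compounds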;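 note: AP2 carries R879A mutation and is captured from E. coli lysate; bead-bound FITC arrestin peptide fluorescence measuring arrestin peptide binding to AP2; 0% = DMSO wells and 100% = excess unlabeled arrestin peptide control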); conditions: FITC arrestin peptide, at 10 µM, stronger effect = higher value, AP2 beta2 appendage fragment, R879A mutant
Chain of AP-2 complex subunit beta (Homo sapiens) (P63010 whole entry, looked up, the tested form may be a part, one chain of several): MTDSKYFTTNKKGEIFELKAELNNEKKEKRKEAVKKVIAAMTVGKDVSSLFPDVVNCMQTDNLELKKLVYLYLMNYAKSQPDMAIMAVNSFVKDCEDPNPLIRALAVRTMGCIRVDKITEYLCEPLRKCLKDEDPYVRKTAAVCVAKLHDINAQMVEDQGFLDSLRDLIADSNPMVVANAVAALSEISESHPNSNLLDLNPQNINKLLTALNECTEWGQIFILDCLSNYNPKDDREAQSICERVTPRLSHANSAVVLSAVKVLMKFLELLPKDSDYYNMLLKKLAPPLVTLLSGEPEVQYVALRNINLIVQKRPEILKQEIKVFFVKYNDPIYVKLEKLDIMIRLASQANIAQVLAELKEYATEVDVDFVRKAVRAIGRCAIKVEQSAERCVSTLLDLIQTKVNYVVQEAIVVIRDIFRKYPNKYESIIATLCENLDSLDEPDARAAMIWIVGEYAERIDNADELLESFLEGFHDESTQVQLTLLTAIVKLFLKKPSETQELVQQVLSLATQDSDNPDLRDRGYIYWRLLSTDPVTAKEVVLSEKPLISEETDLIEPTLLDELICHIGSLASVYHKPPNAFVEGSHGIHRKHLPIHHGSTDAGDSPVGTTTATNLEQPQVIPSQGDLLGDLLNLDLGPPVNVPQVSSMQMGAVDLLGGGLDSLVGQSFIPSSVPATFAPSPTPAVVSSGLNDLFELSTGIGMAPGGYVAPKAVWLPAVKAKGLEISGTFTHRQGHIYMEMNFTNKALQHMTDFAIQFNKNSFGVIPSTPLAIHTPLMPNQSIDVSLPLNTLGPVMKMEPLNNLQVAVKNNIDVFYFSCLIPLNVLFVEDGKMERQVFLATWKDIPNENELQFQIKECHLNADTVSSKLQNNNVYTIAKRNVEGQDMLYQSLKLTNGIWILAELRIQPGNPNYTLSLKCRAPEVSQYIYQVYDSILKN

[12] = cytosolic pH regulators acting via V-ATPase – S. cerevisiae, pHLuorin, HTS validation (AID 504600; in the data active = response above about 15%;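 note: plate controls were DMSO for no effect and reference compound for full effect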); conditions: V-ATPase proton transport, at 10 µM, stronger effect = higher value
[13] = tested on: anti-desmoglein-3 scFv antibody binding to human DSG3; test: blockers of pathogenic pemphigus antibody–desmoglein-3 binding – biochemical, validation compound set, bead-based, flow cytometry, pilot screen (AID 588368;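 active = binding below the plate cutoff, the plate median minus 3 SD, with a reading above zero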;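 note: signal is the median channel fluorescence of bead-bound GFP antibody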); conditions: Protein G beads, DSG3-Fc, scFv-GFP binding, at 10 µM, stronger effect = lower value
[14] = Nile Red efflux blockade in pump-expressing yeast – validation compound set, multiplex, phenotypic, pilot screen (AID 588506;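 active = efflux inhibition above 0.42, the validation set average plus 4 SD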;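 note: Nile Red retained in cells so higher fluorescence means more efflux inhibition; 0 = negative control wells and 1 = enniatin B 25 µM full block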); conditions: S. cerevisiae pump-expressing triplex, Nile Red efflux flow cytometry; at 10 µM; stronger effect = higher value; the pumps come from Candida albicans
[15] = target: ATP-binding cassette sub-family B member 6 (Homo sapiens) (UniProt Q9NP58); test: blockers of ABCB6-driven porphyrin uptake – K562-ABCB6 cells, flow cytometry, validation set, pilot screen (AID 588550;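 active = inhibition above the screen-wide mean plus 3 SD, about 51%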;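 note: 0% = DMSO wells and 100% = benzethonium chloride 70 µM positive control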); conditions: K562-ABCB6 porphyrin accumulation, 1 h, at 10 µM, stronger effect = higher value
Chain of ATP-binding cassette sub-family B member 6 (Homo sapiens) (Q9NP58 whole entry, looked up): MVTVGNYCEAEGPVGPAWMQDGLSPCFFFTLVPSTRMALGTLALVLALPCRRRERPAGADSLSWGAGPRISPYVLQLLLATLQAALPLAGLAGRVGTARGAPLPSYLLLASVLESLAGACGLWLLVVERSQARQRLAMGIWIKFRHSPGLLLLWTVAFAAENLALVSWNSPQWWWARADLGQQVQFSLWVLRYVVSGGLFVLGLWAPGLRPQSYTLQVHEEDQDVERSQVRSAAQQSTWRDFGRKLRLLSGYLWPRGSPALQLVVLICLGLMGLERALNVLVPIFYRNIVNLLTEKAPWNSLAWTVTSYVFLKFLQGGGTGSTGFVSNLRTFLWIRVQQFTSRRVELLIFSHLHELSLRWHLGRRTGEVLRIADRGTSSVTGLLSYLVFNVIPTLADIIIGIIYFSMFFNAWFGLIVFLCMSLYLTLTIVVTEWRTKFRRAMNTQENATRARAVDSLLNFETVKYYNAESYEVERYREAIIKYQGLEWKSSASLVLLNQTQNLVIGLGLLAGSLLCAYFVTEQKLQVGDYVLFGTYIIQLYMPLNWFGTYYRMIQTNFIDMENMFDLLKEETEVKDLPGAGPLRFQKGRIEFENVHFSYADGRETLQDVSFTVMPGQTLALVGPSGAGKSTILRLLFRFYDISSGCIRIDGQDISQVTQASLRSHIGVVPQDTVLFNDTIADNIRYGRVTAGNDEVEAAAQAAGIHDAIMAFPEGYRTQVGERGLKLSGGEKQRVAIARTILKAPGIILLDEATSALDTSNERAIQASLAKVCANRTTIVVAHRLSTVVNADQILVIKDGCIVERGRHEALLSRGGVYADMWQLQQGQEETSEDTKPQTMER

[16] = AML differentiation inducers, ER-HoxA9 marrow cells – cell-based, GFP/MAC1 double positive, flow cytometry, validation set, primary screen (AID 588685;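 active = differentiation response of at least 50%, scaled between solvent and reference control, from cells with both markers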;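 note: compound exposure lasts four days before antibody staining and flow analysis; 0% = DMSO wells and 100% = 5 µM fulvestrant positive control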); conditions: stronger effect = higher value, normalized: vehicle 0, fulvestrant 100

Structure (SMILES) | percent of DMSO control GFP [1] | GFP response vs DMSO [2] | percent response of DMSO control [3] | GFP response vs DMSO [4] | GFP response, % of DMSO [5] | double positive events [6] [%] | vesicle binding response [6] | inhibition [7] | superoxide response (% of plate) [8] | aptamer binding inhibition [9] | response [10] | inhibition [11] | response [12] | binding (% of control) [13] | efflux inhibition (fraction of control) [14] | inhibition [15] | differentiation response [16]
CC(=O)[C@H]1[C@H](C#N)C[C@H]2[C@@H]3CC=C4C[C@@H](O)CC[C@]4(C)[C@H]3CC[C@@]21C | 92% (inactive) | 125% (inactive) | 104% (inactive) | 85.8% (inactive) | 88% (inactive) | 62.5 | 112% (inactive) | 19.1% (inactive) | 104% (inactive) | 11% (inactive) | 2.41% (inactive) | -10% (inactive) | 0% (inactive) | 103% (inactive) | -0.28 (inactive) | 6% (inactive) | -3.28% (inactive)
O=c1c(C(c2ccccc2)c2c(O)sc3ccccc3c2=O)c(O)sc2ccccc12 | 93.8% (inactive) | 97.6% (inactive) | 91.8% (inactive) | 112% (inactive) | 113% (inactive) | 71.3 | 187% (inactive) | 15.9% (inactive) | 90.1% (inactive) | 1% (inactive) | -1.18% (inactive) | -1.26% (inactive) | 0.43% (inactive) | 107% (inactive) | -0.13 (inactive) | -30% (inactive) | 37.4% (inactive)
CCOCCCNCc1cn(-c2ccc(F)cc2F)nc1-c1ccccc1C | 103% (inactive) | 98.3% (inactive) | 109% (inactive) | 93.3% (inactive) | 102% (inactive) | 61.9 | 200% (inactive) | -1.49% (inactive) | 101% (inactive) | 1% (inactive) | -8.93% (inactive) | 14.5% (inactive) | 4.59% (inactive) | 94.2% (inactive) | -0.07 (inactive) | -10% (inactive) | -1.71% (inactive)
Cc1ccccc1C(=O)Oc1ccc(Sc2ccc(O)cc2)cc1 | 103% (inactive) | 99.3% (inactive) | 100% (inactive) | 113% (inactive) | 100% (inactive) | 62.4 | 255% (inactive) | 0.58% (inactive) | 94.1% (inactive) | 0% (inactive) | -4.72% (inactive) | -5.67% (inactive) | 1.54% (inactive) | 97.6% (inactive) | 0.02 (inactive) | -7% (inactive) | -1.71% (inactive)
COc1ccc(-c2c[n+](CC(=O)OC3CC(C)CCC3C(C)C)c3n2CCC3)cc1 (stereo unspecified) | 99.5% (inactive) | 105% (inactive) | 102% (inactive) | 97% (inactive) | 98.6% (inactive) | 57.8 | 42.8% (inactive) | 5.61% (inactive) | 97.3% (inactive) | -6% (inactive) | -0.25% (inactive) | -5.29% (inactive) | 8.78% (inactive) | 108% (inactive) | 0.28 (inactive) | 6% (inactive) | -3.11% (inactive)
O=C1CCCC(=O)C1=Cc1c[nH]c2ccccc12 | 97.9% (inactive) | 102% (inactive) | 95.1% (inactive) | 112% (inactive) | 106% (inactive) | 62 | 226% (inactive) | 9.95% (inactive) | 108% (inactive) | 3% (inactive) | 28.4% (inactive) | 7.17% (inactive) | 5.91% (inactive) | 98.5% (inactive) | 0 (inactive) | -6% (inactive) | 5.85% (inactive)
Cc1csc(N)n1 | 101% (inactive) | 105% (inactive) | 114% (inactive) | 86.9% (inactive) | 101% (inactive) | 69.2 | 201% (inactive) | -7.12% (inactive) | 87% (inactive) | -1% (inactive) | 4.23% (inactive) | 5.92% (inactive) | -1.8% (inactive) | 105% (inactive) | -0.31 (inactive) | 12% (inactive) | 9.01% (inactive)
c1ccc(Cn2nnc3cnccc32)cc1 | 104% (inactive) | 101% (inactive) | 104% (inactive) | 106% (inactive) | 107% (inactive) | 57.9 | 67.8% (inactive) | 4.27% (inactive) | 113% (inactive) | 2% (inactive) | 0.22% (inactive) | -12.1% (inactive) | 0.84% (inactive) | 102% (inactive) | 0.33 (inactive) | 9% (inactive) | -10.4% (inactive)
CC(C)(CO)CNC(=O)CC1C(=O)NCCN1CC(c1ccccc1)c1ccccc1 (stereo unspecified) | 97.8% (inactive) | 106% (inactive) | 86.3% (inactive) | 114% (inactive) | 96% (inactive) | 65.3 | 7860% (inactive) | 3.67% (inactive) | 115% (inactive) | -1% (inactive) | -3.26% (inactive) | -0.19% (inactive) | 0.18% (inactive) | 99.5% (inactive) | 0.05 (inactive) | 7% (inactive) | -8.8% (inactive)
N#CCC(N)=C(C#N)C#N | 91.5% (inactive) | 120% (inactive) | 111% (inactive) | 82.5% (inactive) | 91.7% (inactive) | 60.1 | 188% (inactive) | -4.21% (inactive) | 108% (inactive) | 9% (inactive) | -2.94% (inactive) | -8.05% (inactive) | 1.3% (inactive) | 101% (inactive) | -0.02 (inactive) | -45% (inactive) | -5.73% (inactive)
CC(C)(C)NCC(O)COc1cccc2c1C[C@H](O)[C@H](O)C2 (stereo partly specified) | 104% (inactive) | 108% (inactive) | 98.9% (inactive) | 88.1% (inactive) | 98.1% (inactive) | 62.6 | 1270% (inactive) | -16% (inactive) | 104% (inactive) | 3% (inactive) | 0.85% (inactive) | 55.4% (active) | -3.23% (inactive) | 99.2% (inactive) | 0.05 (inactive) | 17% (inactive) | 14.9% (inactive)
COc1cc2c(cc1OC)C(C)=NC1(CCCCC1)C2 | 99.2% (inactive) | 98.6% (inactive) | 95.1% (inactive) | 106% (inactive) | 107% (inactive) | 62.8 | 215% (inactive) | -29.2% (inactive) | 100% (inactive) | 6% (inactive) | -21.7% (inactive) | 20.9% (inactive) | 8.37% (inactive) | 131% (inactive) | -0.04 (inactive) | -52% (inactive) | -14.8% (inactive)
Nc1ccn([C@@H]2O[C@H](CO)[C@@H](O)[C@@H]2O)c(=O)n1 | 101% (inactive) | 106% (inactive) | 109% (inactive) | 114% (inactive) | 111% (inactive) | 64.5 | 201% (inactive) | 8.29% (inactive) | 108% (inactive) | 0% (inactive) | -9.36% (inactive) | 10.5% (inactive) | -2.75% (inactive) | 99.4% (inactive) | -0.08 (inactive) | -10% (inactive) | -11.9% (inactive)
